# Source: PubChem
# G9a block: qHTS Assay for Inhibitors of Histone Lysine Methyltransferase G9a; Potency, µM (top dose mostly 102 µM), for the others: top-dose activity, negative = inhibition, actives largely listed as inhibitors; Histone-lysine N-methyltransferase EHMT2 (Homo sapiens), Q96KQ7; G9a H3K9 monomethylation, AlphaScreen, 2 h; 350,000 tested, 8.8% active; further: on the % scale 0 is the no-effect control and ±100 the full control effect; nearly all actives have a fitted effect of over 75% in size
# Target sequence (Q96KQ7 913-1193 limits assumed): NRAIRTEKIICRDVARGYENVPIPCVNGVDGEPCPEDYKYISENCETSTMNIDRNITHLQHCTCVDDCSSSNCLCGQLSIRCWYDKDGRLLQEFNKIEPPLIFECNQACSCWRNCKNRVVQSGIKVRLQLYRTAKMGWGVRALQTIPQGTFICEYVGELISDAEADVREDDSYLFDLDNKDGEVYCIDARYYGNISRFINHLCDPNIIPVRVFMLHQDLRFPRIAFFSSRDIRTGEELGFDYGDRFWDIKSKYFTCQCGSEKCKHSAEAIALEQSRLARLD
#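 Methyltransferase reactions run at room temperature for 2 h (20 nM enzyme, 500 nM biotin-H3K9 peptide, 20 uM SAM) after a 15 min compound preincubation; product detected by AlphaScreen beads and anti-H3K9me1 antibody.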
# JMJD2A Tudor: qHTS Assay for Inhibitors of JMJD2A-Tudor Domain; 390,000 tested, 4.4% active; Lysine-specific demethylase 4A (Homo sapiens), O75164; AlphaScreen JMJD2A-Tudor / H3K4me3 peptide binding; Potency, µM (titrated, usually from 114 µM), for the others: at the highest dose activity change, negative = inhibition, actives largely listed as inhibitors; further: on the % scale 0 is the no-effect control and ±100 the full control effect; nearly all actives have a fitted effect of over 50% in size
# 12-LOX inh: Primary qHTS assay for inhibitors of human arachidonate 12S-lipoxygenase (ALOX12): Round 2 | Polyunsaturated fatty acid lipoxygenase ALOX12 (Homo sapiens), P18054 | purified 12hLO, xylenol orange hydroperoxide absorbance | Potency, µM (titrated, usually from 108 µM), for inactives: at the top dose activity change, negative = inhibition, actives largely listed as inhibitors | 580,000 tested, 1.1% active; further: on the % scale 0 is the no-effect control and ±100 the full control effect
#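 Purified human 12hLO at 150 nM in 25 mM Hepes, 0.01% Triton X-100, pH 7.0, preincubated 15 min at room temperature with compound. Reaction started with 40 uM arachidonic acid, 30 min at room temperature. Hydroperoxide measured by Fe-xylenol orange, 573/405 nm absorbance ratio.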
# PLK1 PBD block: qHTS for Inhibitors of PLK1-PDB (polo-like kinase 1 - polo-box domain): Primary Screen; Potency, µM, inactives show max response, negative = inhibition, most hits filed as inhibitors; Plk1 PBD binding of FITC phosphopeptide, fluorescence polarization; 360,000 tested, 2.8% active; Serine/threonine-protein kinase PLK1 (Homo sapiens), P53350; AID 720504, 2013; further: series mostly up to about 57 µM; on the % scale 0 is the no-effect control and ±100 the full control effect; nearly all actives have a fitted effect of over 65% in size
# BAZ2B inh: qHTS Assay for Inhibitors of BAZ2B. 360,000 tested, 4.4% active. Potency, µM (titrated, usually from 114 µM), for inactives: at the top dose activity change, negative = inhibition, most hits filed as inhibitors. Bromodomain adjacent to zinc finger domain protein 2B (Homo sapiens), Q9UIF8. AlphaScreen BAZ2B-H3K14Ac peptide displacement; further: on the % scale 0 is the no-effect control and ±100 the full control effect; nearly all actives have a fitted effect of over 60% in size
#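 AlphaScreen displacement of biotin-H3(5-23)K14Ac peptide (50 nM final) from BAZ2B (50 nM final) in PBS pH 7.4, 0.01% Tween-20; complex preformed 30 min RT, then compounds (top 110 uM) 30 min RT, beads 20 min dark.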
# HP1b chromo inh: HTS for Inhibitors of HP1-beta Chromodomain Interactions with Methylated Histone Tails | Chromobox protein homolog 1 (Homo sapiens), P83916 | Potency, µM (series often up to 114 µM), for the others: at the highest dose activity change, negative = inhibition, hits mostly inhibitors | AID 540317, 2011 | 390,000 tested, 0.56% active | AlphaScreen HP1-beta / biotin-H3K9me3 peptide binding; further: nearly all actives have a fitted effect of over 70% in size
# Target sequence (P83916 whole entry, looked up): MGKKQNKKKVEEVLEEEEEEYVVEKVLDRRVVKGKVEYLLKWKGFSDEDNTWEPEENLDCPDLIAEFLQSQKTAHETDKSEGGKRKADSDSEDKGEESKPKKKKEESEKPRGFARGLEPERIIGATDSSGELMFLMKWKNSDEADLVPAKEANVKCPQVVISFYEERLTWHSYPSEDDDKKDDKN
#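 AlphaScreen: HP1-beta (50 nM) preformed 30 min with biotin-H3(1-18)K9me3 peptide (50 nM) in PBS pH 7.4, 0.01% Tween-20. Compound added for 30 min at RT, then streptavidin donor/nickel chelate acceptor beads (10 ug/mL) for 30 min.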
# An asterisk follows results filed as active; ? = inconclusive; nt = no result given; [ ] = remark or other dose. In the library only some 9% were active in any assay of this set; here they are far more common. The call rests on the fitted dose curve; in most records, active means well fitted curve in the direction sought with a large enough effect; inconclusive means small, poorly fitted or top-dose-only effect, or another doubt; inactive means no such curve, though single readings can be large; an effect the other way counts as inactive or inconclusive. Potency means the concentration at half of the fitted maximal effect.
SMILES,G9a block,JMJD2A Tudor,12-LOX inh,PLK1 PBD block,BAZ2B inh,HP1b chromo inh
CCCC(CCC)=NNc1ccc(S(=O)(=O)Nc2ccccc2OC)cc1[N+](=O)[O-],?,14µM*,13%,-5%,10µM*,28µM*
Oc1ccc(C=NNC(=S)Nc2ccc(F)cc2)c(O)c1,nt,?,40µM*,-9%,nt,19%
CCCn1c(=O)c(C(=O)Nc2ccccc2C(=O)OCC)c(O)c2ccccc21,36%[59 µM],9%,8%,1%,39%,42%
COC(=O)C1=C(C)NC(=O)/C1=C\c1cc(C)n(-c2ccccc2F)c1C,nt,-33%,?,-19%,45µM*,-10%
CC(=O)c1sc(NC(=O)C(C)(C)C)nc1C,-1%[59 µM],-9%,-7%,-6%,10%,18%
N#CC1=C2SCN(C3CCCCC3)CN2C(=O)CC1c1ccc(Cl)cc1 (stereo not drawn),2µM*,16µM*,?,nt,nt,?
Oc1ccc2ccccc2c1N=Nc1ccccn1,3.2µM*,35µM*,0%,-14%,4µM*,8.9µM*
O=C(O)CCC(=O)Nc1ccc(C(=O)N2CCCCC2)cc1,29%,-6%,18%,-3%,-1%,14%
COc1ccc(NS(=O)(=O)c2cc(-c3cnc(C4CC4)o3)ccc2C)cc1,50µM*,?,?,-3%,?,0%[57 µM]
CC(C)c1ccc(NC(=O)CN2CCN(C(=O)C3CCCO3)CC2)cc1 (stereo not drawn),20%,-14%,0%,-10%,-1%,15%
O=C(NC(=S)N1CCCCC1c1cccnc1)c1ccc(F)cc1 (stereo not drawn),32µM*,-19%,-5%,?,-13%[57.1 µM],-1%
CCN1CCN(c2ccc(S(=O)(=O)N3CCCCC3)cc2NC(=O)COc2ccc(Cl)c(C)c2)CC1,7%[12.7 µM],?,-1%,0%,?,11%
Cc1ccccc1OCC(=O)Nc1cc(S(=O)(=O)N2CCOCC2)ccc1N1CCCC1,-8%[12.7 µM],-34%,15%,-2%,?,25%
COC(=O)/C=C/c1cc(O)ccc1O,2.8µM*,nt,-4%,nt,nt,nt
O=C(CN1C(=O)c2ccccc2S1(=O)=O)Nc1ncc([N+](=O)[O-])s1,?,3.5µM*,?,19µM*,?,-23%
CCOc1ccccc1OCC(=O)Nc1cc(S(=O)(=O)N2CCCCC2)ccc1OC,7%[0.501 µM],-4%,-20%,-4%,-5%,13%
O=C(c1ccc(F)cc1)N1CCC(O)(c2cccnc2)CC1,-35%,6%,-24%,-1%,-2%,41%
O=C1Nc2ccccc2/C1=C/c1ccc([N+](=O)[O-])cc1,-4%,-1%,41%,5%,-11%,31%
CC(C)CNC(=O)N1c2ccccc2Sc2ccccc21,21%,3%,?,-3%,0%,39%
Cc1ccc(-c2[nH]c(=S)[nH]c(=O)c2C#N)cc1,30%[0.501 µM],-20%,16µM*,-11%,-13%,25%
Cc1ccc(CS(=O)(=O)c2ncc(Cl)c(C(=O)Nc3nc4ccc(C)cc4s3)n2)cc1,5%[59 µM],-25%,?,nt,-18%,28%
CC1(C)CSC(=NCCc2ccccc2)N1C(=O)c1ccc(C#N)cc1,2.8µM*,1%,-24%,4%,?,29%
O=C(c1cnccn1)N1CCN(C(=O)N2CC3CC(C2)[C@H]2CCCC(=O)N2C3)CC1 (stereo partly drawn),nt,nt,-12%,nt,nt,nt
CCOc1ccc(-c2nn(-c3ccccc3)cc2/C=C2\SC(=S)N(Cc3ccco3)C2=O)cc1,9%[59 µM],?,-25%,-18%,-9%,-2%
CNC(C)C#Cc1ccc2c(=O)c3ccccc3oc2c1 (stereo not drawn),nt,-24%,?,-15%,nt,8%
